# According to PubChem BioAssay (NCI):
# Where “and” joins values, the source holds several entries; their conditions need not be identical. Equal values may be shown once. This is part of a sample that, as a whole, favours compounds with a hit. Of some 83,000 tested, about 20% had one in any assay.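 In brief: 96-well plates, 48 h treatment, single concentration, percent growth endpoint.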 Calls of active or inactive are those of the source. How the source made its calls: active means growth percent below 10; inactive means the rest.
# Experiments:
# Assay in all cases: NCI-60 one-dose screen, 48 h (100 = growth as untreated, 0 = no growth, -100 = all killed)
# DU-145 prostate = test system: DU-145 prostate
# K-562 leukemia = test system: K-562 leukemia
# MALME-3M melanoma = test system: MALME-3M melanoma
# MDA-MB-231 breast = test system: MDA-MB-231 breast
# RXF 393 renal = test system: RXF 393 renal
# SF-268 CNS = test system: SF-268 CNS
# SF-295 CNS = test system: SF-295 CNS
# SF-539 CNS = test system: SF-539 CNS
# UACC-257 melanoma = test system: UACC-257 melanoma
# M14 melanoma = test system: M14 melanoma
# HCT-15 colon = test system: HCT-15 colon
# HT29 colon = test system: HT29 colon
# SNB-75 CNS = test system: SNB-75 CNS
# SNB-19 CNS = test system: SNB-19 CNS
# U251 CNS = conditions: 10 µM unless noted
# PC-3 prostate = conditions: 10 µM unless noted
# SK-MEL-5 melanoma = test system: SK-MEL-5 melanoma
# UACC-62 melanoma = test system: UACC-62 melanoma
# LOX IMVI melanoma = test system: LOX IMVI melanoma
# SK-MEL-28 melanoma = conditions: 10 µM unless noted
structure (smiles),measurement,setting,value
CCN(CC)CC(C)(C)C(=O)/C=C/c1ccc(Cl)c(Cl)c1,growth,DU-145 prostate; 10 µM unless noted,-61.6% (active)
same,growth,K-562 leukemia; 10 µM unless noted,1.04% (active)
same,growth,MALME-3M melanoma; 10 µM unless noted,-52.7% (active)
same,growth,MDA-MB-231 breast; 10 µM unless noted,-48.8% (active)
same,growth,RXF 393 renal; 10 µM unless noted,-81.9% (active)
same,growth,SF-268 CNS; 10 µM unless noted,-0.0402% (active)
same,growth,SF-295 CNS; 10 µM unless noted,48.1% (inactive)
same,growth,SF-539 CNS; 10 µM unless noted,-50.4% (active)
same,growth,UACC-257 melanoma; 10 µM unless noted,-5.04% (active)
same,growth,M14 melanoma; 10 µM unless noted,-43.5% (active)
same,growth,HCT-15 colon; 10 µM unless noted,-34% (active)
same,growth,HT29 colon; 10 µM unless noted,-47.4% (active)
same,growth,SNB-75 CNS; 10 µM unless noted,30% (inactive)
same,growth,SNB-19 CNS; 10 µM unless noted,-30.1% (active)
same,growth,U251 CNS,-45.8% (active)
same,growth,PC-3 prostate,-33.8% (active)
same,growth,SK-MEL-5 melanoma; 10 µM unless noted,0.295% (active)
same,growth,UACC-62 melanoma; 10 µM unless noted,-56.2% (active)
same,growth,LOX IMVI melanoma; 10 µM unless noted,-82.4% (active)
same,growth,SK-MEL-28 melanoma,-35.5% (active)
COc1ccccc1/C=C\C(=O)c1ccccc1,growth,DU-145 prostate; 10 µM unless noted,94.7% (inactive)
same,growth,K-562 leukemia; 10 µM unless noted,13% (inactive)
same,growth,MALME-3M melanoma; 10 µM unless noted,78.9% (inactive)
same,growth,MDA-MB-231 breast; 10 µM unless noted,84.8% (inactive)
same,growth,RXF 393 renal; 10 µM unless noted,85.5% (inactive)
same,growth,SF-268 CNS; 10 µM unless noted,96.1% (inactive)
same,growth,SF-295 CNS; 10 µM unless noted,94.2% (inactive)
same,growth,SF-539 CNS; 10 µM unless noted,92.4% (inactive)
same,growth,UACC-257 melanoma; 10 µM unless noted,82.2% (inactive)
same,growth,M14 melanoma; 10 µM unless noted,78.5% (inactive)
same,growth,HCT-15 colon; 10 µM unless noted,70.2% (inactive)
same,growth,HT29 colon; 10 µM unless noted,41.9% (inactive)
same,growth,SNB-75 CNS; 10 µM unless noted,77.8% (inactive)
same,growth,SNB-19 CNS; 10 µM unless noted,79.4% (inactive)
same,growth,U251 CNS,45.6% (inactive)
same,growth,PC-3 prostate,61.8% (inactive)
same,growth,SK-MEL-5 melanoma; 10 µM unless noted,72.3% (inactive)
same,growth,UACC-62 melanoma; 10 µM unless noted,77.2% (inactive)
CN=C(N)N/N=C(\C)c1ccc2c(c1)Cc1cc(/C(C)=N/NC(N)=NC)ccc1-2,growth,DU-145 prostate; 10 µM unless noted,-35.5% (active)
same,growth,K-562 leukemia; 10 µM unless noted,-7.26% (active)
same,growth,MALME-3M melanoma; 10 µM unless noted,-65.5% (active)
same,growth,MDA-MB-231 breast; 10 µM unless noted,-33.8% (active)
same,growth,RXF 393 renal; 10 µM unless noted,-21.2% (active)
same,growth,SF-268 CNS; 10 µM unless noted,-61% (active)
same,growth,SF-295 CNS; 10 µM unless noted,-28.1% (active)
same,growth,SF-539 CNS; 10 µM unless noted,-89% (active)
same,growth,UACC-257 melanoma; 10 µM unless noted,56.5% (inactive)
same,growth,M14 melanoma; 10 µM unless noted,-85.7% (active)
same,growth,HCT-15 colon; 10 µM unless noted,2.4% (active)
same,growth,HT29 colon; 10 µM unless noted,-49.7% (active)
same,growth,SNB-75 CNS; 10 µM unless noted,-46.5% (active)
same,growth,SNB-19 CNS; 10 µM unless noted,-43.6% (active)
same,growth,U251 CNS,-78.9% (active)
same,growth,PC-3 prostate,15.9% (inactive)
same,growth,SK-MEL-5 melanoma; 10 µM unless noted,-89.9% (active)
same,growth,UACC-62 melanoma; 10 µM unless noted,-78.3% (active)
same,growth,LOX IMVI melanoma; 10 µM unless noted,-49.3% (active)
same,growth,SK-MEL-28 melanoma,-64.7% (active)
COc1cc(NS(C)(=O)=O)ccc1Nc1c2ccccc2nc2ccccc12,growth,DU-145 prostate; 10 µM unless noted,-34.4% [2.5 µM] (active)
same,growth,K-562 leukemia; 2.5 µM,29.2% (inactive)
same,growth,K-562 leukemia; 10 µM,0.97% (active) and 16.8% (inactive) and 23.4% (inactive)
same,growth,MALME-3M melanoma; 2.5 µM,43.4% (inactive)
same,growth,MALME-3M melanoma; 10 µM,-25.4% (active) and 20.4% (inactive) and 25.4% (inactive)
same,growth,MDA-MB-231 breast; 10 µM unless noted,98.2% [2.5 µM] (inactive)
same,growth,RXF 393 renal; 10 µM unless noted,6.88% [2.5 µM] (active)
same,growth,SF-268 CNS; 2.5 µM,35.1% (inactive)
same,growth,SF-268 CNS; 10 µM,25.1% (inactive) [middle of 4 runs]
same,growth,SF-295 CNS; 10 µM unless noted,3.7% [2.5 µM] (active)
same,growth,SF-539 CNS; 10 µM unless noted,-34.3% [2.5 µM] (active)
same,growth,UACC-257 melanoma; 10 µM unless noted,5.31% [2.5 µM] (active)
same,growth,M14 melanoma; 10 µM unless noted,8.39% (active) [middle of 4 runs]
same,growth,HT29 colon; 10 µM unless noted,43.4% [2.5 µM] (inactive)
same,growth,SNB-75 CNS; 10 µM unless noted,27.9% [2.5 µM] (inactive)
same,growth,SNB-19 CNS; 2.5 µM,14.5% (inactive)
same,growth,SNB-19 CNS; 10 µM,-26% (active) and 28.9% (inactive) and 35.6% (inactive)
same,growth,PC-3 prostate,52.8% [2.5 µM] (inactive)
same,growth,SK-MEL-5 melanoma; 10 µM unless noted,3.48% [2.5 µM] (active)
same,growth,UACC-62 melanoma; 2.5 µM,29.1% (inactive)
same,growth,UACC-62 melanoma; 250 µM,-86.2% (active) and -100% (active)
same,growth,SK-MEL-28 melanoma,52.5% (inactive) and 63.7% (inactive) and 53.8% (inactive)
O[C@H]1[C@H]2c3cc4c(cc3CN3CCC(=C[C@@H]1O)[C@H]23)OCO4,growth,DU-145 prostate; 10 µM unless noted,9.62% (active)
same,growth,K-562 leukemia; 10 µM unless noted,21.4% (inactive)
same,growth,MALME-3M melanoma; 10 µM unless noted,41.9% (inactive)
same,growth,MDA-MB-231 breast; 10 µM unless noted,39.6% (inactive)
same,growth,RXF 393 renal; 10 µM unless noted,19% (inactive)
same,growth,SF-268 CNS; 10 µM unless noted,24.4% (inactive)
same,growth,SF-295 CNS; 10 µM unless noted,34% (inactive)
same,growth,SF-539 CNS; 10 µM unless noted,14% (inactive)
same,growth,UACC-257 melanoma; 10 µM unless noted,45.7% (inactive)
same,growth,M14 melanoma; 10 µM unless noted,15.9% (inactive)
same,growth,HCT-15 colon; 10 µM unless noted,21.6% (inactive)
same,growth,HT29 colon; 10 µM unless noted,18.5% (inactive)
same,growth,SNB-75 CNS; 10 µM unless noted,23% (inactive)
same,growth,SNB-19 CNS; 10 µM unless noted,28.9% (inactive)
same,growth,U251 CNS,22.5% (inactive)
same,growth,PC-3 prostate,34.2% (inactive)
same,growth,SK-MEL-5 melanoma; 10 µM unless noted,14.2% (inactive)
same,growth,UACC-62 melanoma; 10 µM unless noted,62% (inactive)
same,growth,LOX IMVI melanoma; 10 µM unless noted,0.731% (active)
same,growth,SK-MEL-28 melanoma,20.7% (inactive)
O=C(O)c1c(Cl)c(Cl)c(Cl)c(Cl)c1-c1c2cc(I)c(=O)c(I)c-2oc2c(I)c(O)c(I)cc12,growth,DU-145 prostate; 10 µM,93.5% (inactive) and 95.2% (inactive) and 112% (inactive)
same,growth,DU-145 prostate; 100 µM,59% (inactive)
same,growth,K-562 leukemia; 10 µM,112% (inactive) and 113% (inactive) and 92.3% (inactive)
same,growth,K-562 leukemia; 100 µM,-33.1% (active)
same,growth,MALME-3M melanoma; 10 µM,110% (inactive) and 56.4% (inactive)
same,growth,MALME-3M melanoma; 100 µM,-11.9% (active)
same,growth,MDA-MB-231 breast; 10 µM,94.7% (inactive) and 102% (inactive) and 104% (inactive)
same,growth,MDA-MB-231 breast; 100 µM,-39.7% (active)
same,growth,RXF 393 renal; 10 µM,92.5% (inactive) and 90.9% (inactive) and 57.7% (inactive)
same,growth,RXF 393 renal; 100 µM,-78.9% (active)
same,growth,SF-268 CNS; 10 µM,88.2% (inactive) and 78.4% (inactive) and 96.9% (inactive)
same,growth,SF-268 CNS; 100 µM,19.8% (inactive)
same,growth,SF-295 CNS; 10 µM,100% (inactive) and 98.8% (inactive) and 96.3% (inactive)
same,growth,SF-295 CNS; 100 µM,15.3% (inactive)
same,growth,SF-539 CNS; 10 µM,95.4% (inactive) and 96.5% (inactive) and 77.9% (inactive)
same,growth,SF-539 CNS; 100 µM,-67.5% (active)
same,growth,UACC-257 melanoma; 10 µM,115% (inactive) and 117% (inactive) and 90.6% (inactive)
same,growth,UACC-257 melanoma; 100 µM,22.9% (inactive)
same,growth,M14 melanoma; 10 µM,104% (inactive) and 95.6% (inactive) and 119% (inactive)
same,growth,M14 melanoma; 100 µM,69.7% (inactive)
same,growth,HCT-15 colon; 10 µM,101% (inactive) and 107% (inactive) and 90.1% (inactive)
same,growth,HCT-15 colon; 100 µM,22.9% (inactive)
same,growth,HT29 colon; 10 µM,105% (inactive) and 104% (inactive) and 95.2% (inactive)
same,growth,HT29 colon; 100 µM,39.2% (inactive)
same,growth,SNB-75 CNS; 10 µM,108% (inactive) and 91.1% (inactive) and 49.5% (inactive)
same,growth,SNB-75 CNS; 100 µM,26% (inactive)
same,growth,SNB-19 CNS; 10 µM,100% (inactive) and 98.4% (inactive) and 97.9% (inactive)
same,growth,SNB-19 CNS; 100 µM,-47.9% (active)
same,growth,U251 CNS,98.5% (inactive) and 95.3% (inactive) and 97.7% (inactive)
same,growth,SK-MEL-5 melanoma; 10 µM,107% (inactive) and 110% (inactive) and 96.1% (inactive)
same,growth,SK-MEL-5 melanoma; 100 µM,22.1% (inactive)
same,growth,UACC-62 melanoma; 10 µM,98.8% (inactive) and 107% (inactive) and 96.1% (inactive)
same,growth,UACC-62 melanoma; 100 µM,-41.3% (active)
same,growth,LOX IMVI melanoma; 10 µM,98.6% (inactive) and 92% (inactive) and 87.7% (inactive)
same,growth,LOX IMVI melanoma; 100 µM,-76.1% (active)
